PubChem BioAssay (NCI)
This is part of a sample that, as a whole, favours compounds with a hit. Of some 83,000 tested, about 20% had one in any assay.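 Plates (96-well) were seeded with cells, treated with compound at one concentration, and incubated for 48 hours before percent growth was determined.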 Calls of active or inactive are those of the source. The calls were made as follows: active = growth percent below 10; inactive = the rest.

How the values were obtained:
Assay in all cases: NCI-60 one-dose screen, 48 h (100 = growth as untreated, 0 = no growth, -100 = all killed)
HCT-15 colon = details: 10 µM unless noted
HT29 colon = details: 10 µM unless noted
SNB-75 CNS = details: 10 µM unless noted
SNB-19 CNS = details: 10 µM unless noted
U251 CNS = details: 10 µM unless noted
PC-3 prostate = details: 10 µM unless noted
SK-MEL-5 melanoma = details: 10 µM unless noted
UACC-62 melanoma = details: 10 µM unless noted
LOX IMVI melanoma = details: 10 µM unless noted
SK-MEL-28 melanoma = details: 10 µM unless noted
SK-MEL-2 melanoma = details: 10 µM
EKVX NSCLC = details: 10 µM unless noted
SN12C renal = details: 10 µM unless noted
UO-31 renal = details: 10 µM unless noted
TK-10 renal = details: 10 µM unless noted
ACHN renal = details: 10 µM unless noted
A498 renal = details: 10 µM unless noted
MOLT-4 leukemia = details: 10 µM unless noted
CCRF-CEM leukemia = details: 10 µM unless noted
CAKI-1 renal = details: 10 µM unless noted

Measured: growth

CC(=Nc1ccccc1)C1=C(O)C(Cc2ccc(O)cc2)NC1=O (configuration not stated)
active: HT29 colon 1.34% | SK-MEL-5 melanoma -44% | A498 renal -25.6% | MOLT-4 leukemia -3.04%
inactive: HCT-15 colon 12.1% | SNB-75 CNS 15.2% | SNB-19 CNS 34% | U251 CNS 12.8% | PC-3 prostate 15.7% | UACC-62 melanoma 28.6% | LOX IMVI melanoma 19.2% | SK-MEL-28 melanoma 40% | SK-MEL-2 melanoma 42.2% | EKVX NSCLC 20.4% | SN12C renal 43.5% | UO-31 renal 42.3% | TK-10 renal 68.2% | ACHN renal 33.2%

Cc1cc2c(-c3nc4ccccn4c3N)c(O)c(O)cc2c(O)c1-c1c(C)cc2c(-c3nc4ccccn4c3N)c(O)c(O)cc2c1O
inactive: HCT-15 colon 17.8% | SNB-75 CNS 18% | SNB-19 CNS 12.8% | PC-3 prostate 16.3% | SK-MEL-28 melanoma 38.3% | EKVX NSCLC 21.8% | SN12C renal 10.1% | UO-31 renal 31.2% | TK-10 renal 11.9% | ACHN renal 17.4% | CCRF-CEM leukemia 23.1% | MOLT-4 leukemia 23.5%
active: HT29 colon 8.01% | U251 CNS 8% | SK-MEL-5 melanoma -7.68% | UACC-62 melanoma 5.54% | LOX IMVI melanoma 7.21% | SK-MEL-2 melanoma -20.6% | A498 renal 2.77%

Nc1nc(N)c2cc(CNc3ccc(C(=O)NC(CC(=O)O)C(=O)O)cc3)ccc2n1 (configuration not stated)
inactive: HCT-15 colon 36.9% | HT29 colon 19.8% | SNB-75 CNS 52.8% | SNB-19 CNS 43.4% | U251 CNS 38.1% | PC-3 prostate 31.2% | SK-MEL-5 melanoma 21.8% | LOX IMVI melanoma 15.2% | SK-MEL-28 melanoma 54.3% | SK-MEL-2 melanoma 72.3% | EKVX NSCLC 43.2% | SN12C renal 15.5% | UO-31 renal 35.8% | TK-10 renal 61.2% | ACHN renal 25.9% | CCRF-CEM leukemia 23% | MOLT-4 leukemia 32.8%
active: UACC-62 melanoma 3.72%

CCN(CC)C(=O)C[N+](C)(C)CCOC(c1ccccc1)c1ccccc1
inactive: HCT-15 colon 101% | HT29 colon 105% | SNB-75 CNS 75.4% | SNB-19 CNS 106% | U251 CNS 110% | PC-3 prostate 100% | SK-MEL-5 melanoma 103% | UACC-62 melanoma 106% | LOX IMVI melanoma 97.7% | SK-MEL-28 melanoma 105% | SK-MEL-2 melanoma 103% | EKVX NSCLC 100% | SN12C renal 106% | UO-31 renal 93.4% | TK-10 renal 98.2% | ACHN renal 111% | A498 renal 114% | CCRF-CEM leukemia 112% | MOLT-4 leukemia 103%

N#Cc1c(C(F)(F)F)cc(Nc2ccc3nc(NCCN4CCCC4)oc3c2)n2c1nc1ccccc12
inactive: HCT-15 colon 56.6% | SNB-75 CNS 82.6% | SNB-19 CNS 85.2% | U251 CNS 89% | PC-3 prostate 52.1% | SK-MEL-5 melanoma 69.8% | UACC-62 melanoma 78.1% | LOX IMVI melanoma 62.3% | SK-MEL-28 melanoma 72.8% | SK-MEL-2 melanoma 83.8% | EKVX NSCLC 73.6% | SN12C renal 55.6% | UO-31 renal 66.6% | TK-10 renal 79.5% | CAKI-1 renal 74.1% | A498 renal 52.8% | CCRF-CEM leukemia 11% | MOLT-4 leukemia 56.7%
active: HT29 colon 5.45%

COC(=O)C1=C(C(=O)OC)C23C=C(C)C1C2=C(C)C1(CC1)[C@@](C)(O)C3=O (some centres not stated)
inactive: PC-3 prostate 11.5% | MOLT-4 leukemia 73.6%
active: HCT-15 colon 6.97% | HT29 colon -0.501% | SNB-75 CNS -56.5% | SNB-19 CNS 7.17% | U251 CNS 2.06% | SK-MEL-5 melanoma -75.7% | UACC-62 melanoma -45.2% | LOX IMVI melanoma -14.3% | SK-MEL-28 melanoma -22.5% | SK-MEL-2 melanoma -54.6% | EKVX NSCLC -6% | SN12C renal 9.49% | UO-31 renal -28% | TK-10 renal -6.99% | ACHN renal 3.21% | A498 renal -44%

CC(C)(C)C(=O)OCOP(=O)(OCOC(=O)C(C)(C)C)C1CCCN(OC(=O)c2ccccc2)C1=O (configuration not stated)
inactive: HCT-15 colon 28.6% | SNB-75 CNS 73.1% | SNB-19 CNS 14% | PC-3 prostate 49.7% | LOX IMVI melanoma 40.1% | SK-MEL-2 melanoma 51% | EKVX NSCLC 21.4% | UO-31 renal 11.5% | TK-10 renal 11.7% | ACHN renal 15.7% | A498 renal 10.9%
active: HT29 colon 5.75% | U251 CNS 6.63% | SK-MEL-5 melanoma -28% | UACC-62 melanoma 4.95% | SK-MEL-28 melanoma -11.1% | SN12C renal 4.97% | MOLT-4 leukemia 7.12%

COc1cc(-c2cc(-c3ccc(Nc4ccnc5cc(Cl)ccc45)cc3)nc(N3CCOCC3)n2)cc(OC)c1OC
inactive: SNB-19 CNS 28.8% | SK-MEL-5 melanoma 28% | UACC-62 melanoma 70.1% | SK-MEL-2 melanoma 83.9% | EKVX NSCLC 30.9% | UO-31 renal 37.5% | ACHN renal 16.7% | A498 renal 102% | MOLT-4 leukemia 19.6%
active: HCT-15 colon -29.8% | HT29 colon -21.8% | SNB-75 CNS -25.3% | U251 CNS -57.1% | PC-3 prostate -5.02% | LOX IMVI melanoma 4.79% | SK-MEL-28 melanoma 7.13% | SN12C renal -11.9% | TK-10 renal -75.9% | CCRF-CEM leukemia -4.98%

N#Cc1cc2[nH]c3ccc(OC(F)(F)F)cc3c2oc1=O
inactive: HCT-15 colon 58.8% | HT29 colon 79.6% | SNB-75 CNS 53.6% | SNB-19 CNS 93.6% | U251 CNS 73.2% | PC-3 prostate 60.3% | SK-MEL-5 melanoma 70.8% | UACC-62 melanoma 88.9% | LOX IMVI melanoma 74.5% | SK-MEL-28 melanoma 93% | SK-MEL-2 melanoma 66.5% | EKVX NSCLC 76.1% | SN12C renal 95.9% | UO-31 renal 59.1% | TK-10 renal 132% | ACHN renal 84.4% | A498 renal 76.8% | CCRF-CEM leukemia 90.4% | MOLT-4 leukemia 84.5%
